Measured values reported in PubChem BioAssay (Tox21).
Results filed as inconclusive are left out. The source made the active and inactive calls. Unless noted, the call rests on the fitted dose curve; in most records, active means well fitted curve in the direction sought with a large enough effect in the repeat runs; inconclusive means weak or mixed curves; inactive means no such curve, though single readings can be large; an effect the other way counts as inactive or inconclusive.

Tests used:
[1] = qHTS RealTime-Glo MT Cell Viability Assay in HEK293 cells - 8 hour (AID 1224887); further: top concentration of the series differs between compounds; nearly all actives have a fitted effect of over 50% in size
How it was run: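 Luminescence readout at each listed time point; HEK293, 600 cells/well, RealTime-Glo MT reagent added with cells; compounds pinned (23 nL in DMSO) after 5 h at 37 C; continuous culture at 37 C.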

[2] = A CellTox Green Cytotoxicity Assay to monitor cytotoxicity in HEK293 cells - 16 hour (AID 1224888); further: nearly all actives have a fitted effect of over 35% in size
How it was run: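 Read-out: fluorescence of a cell-impermeant cyanine dye staining DNA of dead cells, proportional to cytotoxicity. HEK293, 600 cells/well with reagent, compound (23 nL DMSO) added after 5 h; reads at 0, 8, 16, 24, 32, 40 h.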

[3] = qHTS RealTime-Glo MT Cell Viability Assay in HepG2 cells - 0 hour (AID 1224889); further: nearly all actives have a fitted effect of over 50% in size
How it was run: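 Cell number in HepG2 cultures estimated from NanoLuc luminescence generated by metabolic reduction of a prosubstrate by living cells. The homogeneous, nonlytic format allowed repeated reads at 0, 8, 16, 24, 32 and 40 h of compound exposure.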

[4] = A CellTox Green Cytotoxicity Assay to monitor cytotoxicity in HepG2 cells - 8 hour (AID 1224890); further: nearly all actives have a fitted effect of over 45% in size
How it was run: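 HepG2, 600 cells/well premixed w/ CellTox Green; 5 h settle, 37 C/5% CO2; pintool cpd add (DMSO); 37 C, 40 h; fluorescence read at 0, 8, 16, 24, 32, 40 h.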

[5] = qHTS assay to identify small molecule antagonists of the estrogen receptor alpha (ER-alpha) signaling pathway using the BG1 cell line in the presence of 0.1 nM 17-beta-estradiol - cell viability counter screen (AID 1259241); further: nearly all actives have a fitted effect of over 40% in size
How it was run: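 VM7Luc4E2, 4,000 cells/well, phenol red-free medium + 10% charcoal-stripped FBS; 24 hr plating; cpd + 0.1 nM E2 final, 22 hr 37C/5% CO2; CellTiter-Fluor 30 min, fluorescence.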

[6] = qHTS assay to identify small molecule antagonists of the androgen receptor (AR) signaling pathway using the MDA cell line in the presence of 0.5 nM R1881 - cell viability counter screen (AID 1259242); further: nearly all actives have a fitted effect of over 45% in size
How it was run: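 Live-cell protease fluorescence, CellTiter-Fluor, 30 min at 37C. Cells: MDA-kb2, 3,000/well, preincubated 5 hr. Compounds plus 0.5 nM R1881 final, 16 hr, 37C, 0% CO2.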

[7] = target: Estrogen receptor (Homo sapiens) (UniProt P03372); assay: qHTS assay to identify small molecule antagonists of the estrogen receptor alpha (ER-alpha) signaling pathway using the BG1 cell line in the presence of 0.1 nM 17-beta-estradiol (AID 1259244); further: nearly all actives have a fitted effect of over 50% in size
Sequence of Estrogen receptor (Homo sapiens) (P03372 whole entry, looked up): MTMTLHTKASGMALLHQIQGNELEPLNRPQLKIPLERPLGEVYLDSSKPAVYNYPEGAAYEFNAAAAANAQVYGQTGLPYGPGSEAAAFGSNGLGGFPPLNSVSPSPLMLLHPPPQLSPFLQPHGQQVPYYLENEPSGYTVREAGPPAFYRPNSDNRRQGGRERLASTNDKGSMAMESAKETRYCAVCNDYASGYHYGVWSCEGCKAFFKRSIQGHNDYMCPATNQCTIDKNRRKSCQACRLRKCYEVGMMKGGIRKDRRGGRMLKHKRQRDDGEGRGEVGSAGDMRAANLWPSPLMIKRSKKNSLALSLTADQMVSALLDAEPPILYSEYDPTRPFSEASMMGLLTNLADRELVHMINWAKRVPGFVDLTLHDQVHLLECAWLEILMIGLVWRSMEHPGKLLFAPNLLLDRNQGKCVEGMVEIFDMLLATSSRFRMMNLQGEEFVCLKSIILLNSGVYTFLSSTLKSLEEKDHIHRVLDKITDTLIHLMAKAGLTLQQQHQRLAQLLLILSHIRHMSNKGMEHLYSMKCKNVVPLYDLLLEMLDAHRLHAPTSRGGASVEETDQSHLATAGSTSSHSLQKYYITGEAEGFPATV
How it was run: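 Luminescence after ONE-Glo (30 min, room temperature) measured ERE-luciferase activity in VM7Luc4E2 cells treated 22 h with compound and 0.1 nM final 17beta-estradiol as stimulator.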

[8] = qHTS assay to identify small molecule HDAC inhibitors (AID 1259364);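 further: wild-type HCT-116 cells with endogenous class I/II HDAC activity; top concentration of the series differs between compounds; nearly all actives have a fitted effect of over 45% in size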
How it was run: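 HCT-116 (wild type), 1,500 cells/well, overnight; compound 2 hr 37C 5% CO2; HDAC-Glo I/II reagent 30 min RT; luminescence readout.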

[9] = qHTS assay to identify small molecule phospholipidosis (PLD) inducers (AID 1259344; active means well fitted curve in the direction sought with a large enough effect; an effect the other way counts as inactive or inconclusive)
How it was run: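 Phospholipid accumulation was scored by imaging: fixed, Hoechst-counterstained HepG2 cells stained with LipidTOX Red after 24 h compound exposure at 37 C. Read-outs were pit count and pit intensity per well or per cell, with amiodarone and DMSO controls.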
On the % scale 0 is the no-effect control and ±100 the full control effect.

c1coc(Cn2cccc2)c1
inactive: outcome [1] | Potency [2] | Potency [3] | Potency [4] | outcome [5] | outcome [6] | outcome [7] | Potency [8]

CC(C)OCCO
inactive: outcome [1] | Potency [2] | Potency [3] | Potency [4] | outcome [5] | outcome [6] | Potency [8]

O=C(O)P(=O)(O)O
inactive: outcome [1] | Potency [2] | Potency [3] | Potency [4] | outcome [5] | outcome [6] | Potency [9] | Potency [8]

CCCCN=C(N)N=C(N)N
inactive: outcome [1] | Potency [2] | Potency [3] | Potency [4] | outcome [5] | outcome [6] | Potency [9] | Potency [8]

O=c1[nH]c(=O)c2cn[nH]c2[nH]1
inactive: outcome [1] | Potency [2] | Potency [3] | Potency [4] | outcome [5] | outcome [6] | Potency [8]

c1cc2ccc3ccc4ccc5cccc6c(c1)c2c3c4c56
inactive: activity change, negative = cytotoxicity [1] -6.75% [at 2.72 µM] | activity change [2] -11.1% [at 2.72 µM, active compounds read high] | activity change, negative = cytotoxicity [3] 3.24% [at 2.72 µM] | cytotoxicity increase [4] -16.5% [at 2.72 µM] | activity change, negative = cytotoxicity [5] 10.7% [at 3.27 µM] | viability change, negative = cytotoxic [6] 1.62% [at 3.26 µM] | activity change, negative = inhibition [8] -0.743% [at 3.27 µM]

COC(=O)c1ccc(C(=O)O)cc1
inactive: outcome [1] | Potency [2] | Potency [3] | Potency [4] | outcome [5] | outcome [6] | Potency [8]
